Assay results as given in PubChem BioAssay (NCI).
This is part of a sample that, as a whole, favours compounds with a hit. Of some 83,000 tested, about 20% had one in any assay.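 Note: values are percent growth. 100 is the growth of untreated cells, values between 100 and 0 indicate rising inhibition; between -100 and 0 indicates cell death.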 Calls of active or inactive are those of the source. Rule for the calls: active = growth percent below 10; inactive = the rest.

System: K-562 leukemia
Assay: NCI-60 one-dose screen, 48 h (100 = growth as untreated, 0 = no growth, -100 = all killed)
Details: 10 µM unless noted

**Q.** How did the growth turn out when `COc1cc2oc(-c3cccc(C(=O)Nc4ccc(Br)cc4)c3)cc(=O)c2c(OC)c1OC` was run?
**A.** The growth was 48.9% (inactive).

**Q.** With `CC1=C(C(=O)/C=C/c2c[nH]c3ccccc23)C(c2ccccc2)NC(=S)N1` (stereo not drawn) as the compound, how does the growth read?
**A.** The growth was 90.1% (inactive).

**Q.** How did the growth turn out when `CCCCCN1C=C/C(=C\C(=O)N(C)c2ccc(Oc3ccccc3)cc2)c2ccccc21` was run?
**A.** The growth was 48.8% (inactive).

**Q.** `COc1ccc(/C=C2\Oc3cc(OCCCN4CCCCC4)ccc3C2=O)cc1OC` was tested. Which growth did it give?
**A.** The growth was -22.8% (active).

**Q.** How did the growth turn out when `Cc1cc2nc3c4cc(C=O)ccc4n(CCN(C)C)c3nc2cc1C` was run?
**A.** The growth was 5.5% (active).

**Q.** For `S=c1cc(S)c2cc(Br)ccc2[nH]1`, which growth is on record?
**A.** Its growth is 94.9% (inactive).

**Q.** With `COc1cc(CC(=O)c2ccc(O)c(OC)c2)ccc1O` as the compound, how does the growth read?
**A.** The growth was 89.1% (inactive).

**Q.** With `O=C(NCCc1ccccc1)Nc1ccc2cc3ccc(NC(=O)NCCc4ccccc4)cc3nc2c1` as the compound, how does the growth read?
**A.** Its growth is 1.41% (active).

**Q.** For `C=C(C)[C@@H]1CC[C@]2(C(=O)N3CCN(C)CC3)CC[C@]3(C)[C@H](CC[C@@H]4[C@@]5(C)C/C(=C/c6cccnc6)C(=O)C(C)(C)[C@@H]5CC[C@]43C)[C@@H]12`, which growth is on record?
**A.** The growth was 21.9% (inactive).

**Q.** How did the growth turn out when `COc1cc2nc(-c3ccc(Cl)cc3)cc(OCCCN3CCC(O)CC3)c2cc1OC` was run?
**A.** The growth was 13.9% (inactive).

**Q.** For `O=S(=O)(NCCNc1nccc(-c2c(-c3cccc(O)c3)nc3occn23)n1)c1ccccc1`, which growth is on record?
**A.** Its growth is 68.4% (inactive).

**Q.** With `NC(=NCCCOc1ccc(F)cc1)Nc1ccc(Cl)cc1` as the compound, how does the growth read?
**A.** Its growth is 64.7% (inactive).

**Q.** `O=C1Nc2cc(-c3cccc([N+](=O)[O-])c3)ccc2/C1=C/c1ccc[nH]1` was tested. Which growth did it give?
**A.** Its growth is 72.2% (inactive).

**Q.** How did the growth turn out when `C[C@H]1[C@H](C)CC[C@]2(C(=O)NCC#CCN3CCN(C)CC3)CC[C@]3(C)C(=CC[C@@H]4[C@@]5(C)Cc6c([nH]c7ccccc67)C(C)(C)[C@@H]5CC[C@]43C)[C@H]12` was run?
**A.** Its growth is 1.37% (active).

**Q.** How did the growth turn out when `COc1cc(/C=C/c2cc(O)c(C(C)=O)c(O)c2)cc2c1O[C@]1(C)CC[C@@H](O)C(C)(C)[C@H]1C2` was run?
**A.** Its growth is 31.6% (inactive).

**Q.** For `COc1ccc(C(=O)c2cc(C)c(OC)c(C)c2)c(OC)c1N(C(=O)CCl)C(=O)CCl`, which growth is on record?
**A.** The growth was 9.77% (active).

**Q.** `CCC(=O)Oc1ccc(/C(=C(\C)c2ccccc2)c2ccc(OCCN3CCCCC3)cc2)cc1` was tested. Which growth did it give?
**A.** The growth was 17.1% (inactive).

**Q.** With `Cc1ccc(NC(=O)c2cc(-c3nc4ccccc4s3)c(=O)n(NS(=O)(=O)c3ccc(Cl)cc3)c2N)cc1` as the compound, how does the growth read?
**A.** Its growth is 100% (inactive).

**Q.** Which growth does the source give for `O=C(NO)c1ccc(-n2nc(-c3ccccc3)c3ccccc32)cc1` here?
**A.** The growth was 37.8% (inactive).

**Q.** Which growth does the source give for `CNC(=O)c1cncc(Cn2nc(C)c(NC(=O)c3ccc(COc4ccc(C(F)(F)F)cc4C)cc3)c2C)c1` here?
**A.** The growth was 37% (inactive).

**Q.** `Cc1cc(C)c(S(=O)(=O)Oc2ccccc2[N+](=O)[O-])c(C)c1` was tested. Which growth did it give?
**A.** Its growth is 22.1% (inactive).

**Q.** With `C=C1C(=O)O[C@H]2[C@H]1CC/C(CNC(=O)C(C)c1ccc(CC(C)C)cc1)=C\CC[C@@]1(C)O[C@@H]21` (stereo partly drawn) as the compound, how does the growth read?
**A.** The growth was -13.8% (active).

**Q.** For `CN1CCN(C(=O)[C@]23CCC(C)(C)C[C@H]2C2=CC[C@@H]4[C@@]5(C)C/C(=C/c6cccnc6)C(=O)C(C)(C)[C@@H]5CC[C@@]4(C)[C@]2(C)CC3)CC1`, which growth is on record?
**A.** Its growth is 10.9% (inactive).

**Q.** For `O=C1Nc2cc(-c3cccc(O)c3)ccc2/C1=C/c1ccc[nH]1`, which growth is on record?
**A.** The growth was 5.66% (active).

**Q.** With `CCNC(=O)Oc1ccc(/C(=C(\C)c2ccccc2)c2ccc(OCCN3CCCCC3)cc2)cc1` as the compound, how does the growth read?
**A.** The growth was 6.5% (active).

System: MALME-3M melanoma
Assay: as above
Details: 10 µM unless noted

**Q.** `Cc1nn(-c2ccccc2)c(Cl)c1/C=C/C(=O)c1ccc(F)cc1` was tested. Which growth did it give?
**A.** Its growth is 93.2% (inactive).

**Q.** How did the growth turn out when `COc1cc2oc(-c3cccc(C(=O)Nc4ccc(Br)cc4)c3)cc(=O)c2c(OC)c1OC` was run?
**A.** The growth was 80.9% (inactive).

**Q.** `CC1=C(C(=O)/C=C/c2c[nH]c3ccccc23)C(c2ccccc2)NC(=S)N1` (stereo not drawn) was tested. Which growth did it give?
**A.** Its growth is 97.7% (inactive).

**Q.** With `CCCCCN1C=C/C(=C\C(=O)N(C)c2ccc(Oc3ccccc3)cc2)c2ccccc21` as the compound, how does the growth read?
**A.** Its growth is 83.7% (inactive).

**Q.** `Cn1cc(-c2nc(-c3c[nH]c4c(Cl)nccc34)cs2)c2cc(Br)ccc21` was tested. Which growth did it give?
**A.** The growth was 118% (inactive).

**Q.** With `COc1ccc(/C=C2\Oc3cc(OCCCN4CCCCC4)ccc3C2=O)cc1OC` as the compound, how does the growth read?
**A.** Its growth is 104% (inactive).

**Q.** For `Cc1cc2nc3c4cc(C=O)ccc4n(CCN(C)C)c3nc2cc1C`, which growth is on record?
**A.** The growth was -3.12% (active).

**Q.** `S=c1cc(S)c2cc(Br)ccc2[nH]1` was tested. Which growth did it give?
**A.** Its growth is 98.4% (inactive).

**Q.** With `O=C(/C(=C\c1ccc([N+](=O)[O-])cc1)S(=O)Cc1ccc(Cl)cc1)c1ccc(Cl)cc1` (stereo not drawn) as the compound, how does the growth read?
**A.** The growth was 92.7% (inactive).

**Q.** How did the growth turn out when `COc1cc(CC(=O)c2ccc(O)c(OC)c2)ccc1O` was run?
**A.** Its growth is 107% (inactive).

**Q.** `O=C(NCCc1ccccc1)Nc1ccc2cc3ccc(NC(=O)NCCc4ccccc4)cc3nc2c1` was tested. Which growth did it give?
**A.** The growth was -13.8% (active).

**Q.** Which growth does the source give for `C=C(C)[C@@H]1CC[C@]2(C(=O)N3CCN(C)CC3)CC[C@]3(C)[C@H](CC[C@@H]4[C@@]5(C)C/C(=C/c6cccnc6)C(=O)C(C)(C)[C@@H]5CC[C@]43C)[C@@H]12` here?
**A.** Its growth is 71.4% (inactive).

**Q.** For `COc1cc2nc(-c3ccc(Cl)cc3)cc(OCCCN3CCC(O)CC3)c2cc1OC`, which growth is on record?
**A.** The growth was 64% (inactive).

**Q.** `O=S(=O)(NCCNc1nccc(-c2c(-c3cccc(O)c3)nc3occn23)n1)c1ccccc1` was tested. Which growth did it give?
**A.** Its growth is 2.3% (active).

**Q.** For `NC(=NCCCOc1ccc(F)cc1)Nc1ccc(Cl)cc1`, which growth is on record?
**A.** The growth was 54.6% (inactive).

**Q.** For `C#Cc1cccc(NC(=O)c2cccc(NC(=O)CCl)c2)c1`, which growth is on record?
**A.** Its growth is -80.3% [8.25 µM] (active).

**Q.** Which growth does the source give for `CCN1Cc2nc3sc(C)c(C)c3c(=O)n2C=C1C` here?
**A.** Its growth is 79% (inactive).

**Q.** Which growth does the source give for `O=C1Nc2cc(-c3cccc([N+](=O)[O-])c3)ccc2/C1=C/c1ccc[nH]1` here?
**A.** The growth was 89% (inactive).

**Q.** For `C[C@H]1[C@H](C)CC[C@]2(C(=O)NCC#CCN3CCN(C)CC3)CC[C@]3(C)C(=CC[C@@H]4[C@@]5(C)Cc6c([nH]c7ccccc67)C(C)(C)[C@@H]5CC[C@]43C)[C@H]12`, which growth is on record?
**A.** The growth was 61.6% (inactive).

**Q.** For `COc1cc(/C=C/c2cc(O)c(C(C)=O)c(O)c2)cc2c1O[C@]1(C)CC[C@@H](O)C(C)(C)[C@H]1C2`, which growth is on record?
**A.** The growth was 65.8% (inactive).

**Q.** How did the growth turn out when `N#CC1=C(N)Oc2c(cnn2-c2ccc([N+](=O)[O-])cc2[N+](=O)[O-])C1c1ccccc1` (stereo not drawn) was run?
**A.** The growth was 99.8% (inactive).

**Q.** `COc1ccc(C(=O)c2cc(C)c(OC)c(C)c2)c(OC)c1N(C(=O)CCl)C(=O)CCl` was tested. Which growth did it give?
**A.** Its growth is 49.8% (inactive).

**Q.** For `CCC(=O)Oc1ccc(/C(=C(\C)c2ccccc2)c2ccc(OCCN3CCCCC3)cc2)cc1`, which growth is on record?
**A.** Its growth is 79% (inactive).

**Q.** Which growth does the source give for `Cc1ccc(NC(=O)c2cc(-c3nc4ccccc4s3)c(=O)n(NS(=O)(=O)c3ccc(Cl)cc3)c2N)cc1` here?
**A.** Its growth is 112% (inactive).

**Q.** Which growth does the source give for `O=C1Nc2ccc(F)cc2/C1=C\c1c(-c2ccccc2)nc2ccccn12` here?
**A.** Its growth is 67.5% (inactive).

**Q.** With `O=C(NO)c1ccc(-n2nc(-c3ccccc3)c3ccccc32)cc1` as the compound, how does the growth read?
**A.** The growth was 57% (inactive).

**Q.** With `O=C1Nc2ccccc2/C1=C\c1c(-c2ccc(F)cc2)nc2ccccn12` as the compound, how does the growth read?
**A.** Its growth is 73.7% (inactive).

**Q.** How did the growth turn out when `Oc1cccc(CCc2ccc(Oc3cc(CCc4cccc(O)c4)cc(O)c3O)cc2)c1` was run?
**A.** Its growth is 110% (inactive).

**Q.** `CCCCCCCC(=O)OCC/C=C/C1OC1C1OC(=O)/C=C\C=C\C(=O)N(C(C)=O)C(=O)/C=C(/C)CCC2OC2C1OC(=O)NC(C)=O` (stereo not drawn) was tested. Which growth did it give?
**A.** The growth was 123% (inactive).

**Q.** For `Cc1ccc(NS(=O)(=O)c2ccc(-c3cnc(C4CC4)o3)cc2)cc1C(F)(F)F`, which growth is on record?
**A.** The growth was 65.8% (inactive).

**Q.** How did the growth turn out when `CNC(=O)c1cncc(Cn2nc(C)c(NC(=O)c3ccc(COc4ccc(C(F)(F)F)cc4C)cc3)c2C)c1` was run?
**A.** Its growth is 73.8% (inactive).

**Q.** For `Cc1cc(C)c(S(=O)(=O)Oc2ccccc2[N+](=O)[O-])c(C)c1`, which growth is on record?
**A.** The growth was 21% (inactive).

**Q.** Which growth does the source give for `C=C1C(=O)O[C@H]2[C@H]1CC/C(CNC(=O)C(C)c1ccc(CC(C)C)cc1)=C\CC[C@@]1(C)O[C@@H]21` (stereo partly drawn) here?
**A.** The growth was -60.7% (active).

**Q.** `NC(=S)N1N=C(c2ccccc2)CC1c1cn(-c2ccccc2)nc1-c1ccc(OCc2ccccc2)cc1` (stereo not drawn) was tested. Which growth did it give?
**A.** Its growth is 101% (inactive).

**Q.** With `CN1CCN(C(=O)[C@]23CCC(C)(C)C[C@H]2C2=CC[C@@H]4[C@@]5(C)C/C(=C/c6cccnc6)C(=O)C(C)(C)[C@@H]5CC[C@@]4(C)[C@]2(C)CC3)CC1` as the compound, how does the growth read?
**A.** Its growth is 63.4% (inactive).

**Q.** With `O=C1Nc2cc(-c3cccc(O)c3)ccc2/C1=C/c1ccc[nH]1` as the compound, how does the growth read?
**A.** Its growth is 16.1% (inactive).

**Q.** For `COc1ccc(/C=C/c2nc(Nc3ccc(S(=O)(=O)NC(C)=O)cc3)c3ccccc3n2)cc1`, which growth is on record?
**A.** The growth was 99.1% (inactive).

**Q.** With `CCNC(=O)Oc1ccc(/C(=C(\C)c2ccccc2)c2ccc(OCCN3CCCCC3)cc2)cc1` as the compound, how does the growth read?
**A.** The growth was 46.6% (inactive).
